Legend:
[1] = target: Sphingosine kinase 1 (Homo sapiens) (UniProt Q9NYA1); details: at 1 µM;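 note: mean SPHK1 inhibition value reported from the GSK PKIS kinase panel screen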
[2] = target: T1, Sphingosine kinase 2 (Homo sapiens) (UniProt Q9NRA0); details: at 0.1 µM
T1 sequence (whole entry): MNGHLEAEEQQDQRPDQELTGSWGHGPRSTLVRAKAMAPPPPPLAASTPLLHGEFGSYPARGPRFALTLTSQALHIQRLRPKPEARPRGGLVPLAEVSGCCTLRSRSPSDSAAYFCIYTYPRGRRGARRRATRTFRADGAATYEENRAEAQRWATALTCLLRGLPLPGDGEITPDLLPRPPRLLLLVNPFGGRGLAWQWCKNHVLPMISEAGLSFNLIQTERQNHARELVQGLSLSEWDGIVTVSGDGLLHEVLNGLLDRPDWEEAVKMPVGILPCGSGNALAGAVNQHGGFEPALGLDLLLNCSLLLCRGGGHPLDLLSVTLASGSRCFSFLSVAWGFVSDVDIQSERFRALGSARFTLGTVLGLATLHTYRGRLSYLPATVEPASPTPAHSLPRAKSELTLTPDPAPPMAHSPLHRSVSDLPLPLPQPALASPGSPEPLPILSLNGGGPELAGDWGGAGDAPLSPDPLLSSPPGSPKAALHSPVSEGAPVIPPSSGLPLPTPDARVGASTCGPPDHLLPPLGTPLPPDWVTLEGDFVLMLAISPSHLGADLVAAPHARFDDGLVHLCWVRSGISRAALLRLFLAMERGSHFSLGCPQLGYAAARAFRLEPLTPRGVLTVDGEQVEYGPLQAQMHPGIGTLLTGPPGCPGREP

[3] = target: T1, Sphingosine kinase 2 (Homo sapiens); details: at 1 µM
[4] = target: Casein kinase II subunit alpha (Homo sapiens) (UniProt P68400); details: at 0.1 µM
Casein kinase II subunit alpha (Homo sapiens), sequence (P68400 whole entry, looked up): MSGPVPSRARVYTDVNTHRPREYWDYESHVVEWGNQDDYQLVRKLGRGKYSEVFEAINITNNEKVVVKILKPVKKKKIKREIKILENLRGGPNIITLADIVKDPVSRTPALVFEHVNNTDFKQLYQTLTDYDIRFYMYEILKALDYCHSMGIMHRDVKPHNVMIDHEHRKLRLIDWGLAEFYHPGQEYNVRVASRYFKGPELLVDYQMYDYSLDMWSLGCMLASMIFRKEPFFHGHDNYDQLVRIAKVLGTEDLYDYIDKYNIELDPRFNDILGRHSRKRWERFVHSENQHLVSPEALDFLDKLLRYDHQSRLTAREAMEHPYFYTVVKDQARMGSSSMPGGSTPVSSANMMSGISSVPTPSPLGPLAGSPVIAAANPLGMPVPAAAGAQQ

[5] = target: Casein kinase II subunit alpha (Homo sapiens) (UniProt P68400); details: at 1 µM
[6] = target: T2, Inhibitor of nuclear factor kappa-B kinase subunit alpha (Homo sapiens) (UniProt O15111); details: at 0.1 µM
T2 sequence (whole entry): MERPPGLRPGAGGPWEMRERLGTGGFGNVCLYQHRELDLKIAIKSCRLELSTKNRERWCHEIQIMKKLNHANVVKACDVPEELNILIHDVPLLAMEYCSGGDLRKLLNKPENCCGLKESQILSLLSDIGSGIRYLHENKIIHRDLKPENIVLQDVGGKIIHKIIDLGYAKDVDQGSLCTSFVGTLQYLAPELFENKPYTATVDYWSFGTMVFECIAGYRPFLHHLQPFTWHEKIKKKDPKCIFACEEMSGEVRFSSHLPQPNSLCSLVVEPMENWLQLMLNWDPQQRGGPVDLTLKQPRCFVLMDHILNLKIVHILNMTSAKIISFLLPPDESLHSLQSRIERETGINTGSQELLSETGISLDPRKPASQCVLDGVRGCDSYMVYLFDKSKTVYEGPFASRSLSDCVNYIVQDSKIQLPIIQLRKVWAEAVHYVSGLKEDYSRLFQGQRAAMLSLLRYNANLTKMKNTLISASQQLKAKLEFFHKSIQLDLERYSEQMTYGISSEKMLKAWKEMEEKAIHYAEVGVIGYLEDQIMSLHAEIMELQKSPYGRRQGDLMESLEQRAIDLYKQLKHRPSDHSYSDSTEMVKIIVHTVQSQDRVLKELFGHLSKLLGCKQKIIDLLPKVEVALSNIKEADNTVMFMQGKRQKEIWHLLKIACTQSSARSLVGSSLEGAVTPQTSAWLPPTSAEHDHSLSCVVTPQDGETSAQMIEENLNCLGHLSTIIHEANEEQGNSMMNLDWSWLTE

[7] = target: T2, Inhibitor of nuclear factor kappa-B kinase subunit alpha (Homo sapiens); details: at 1 µM
[8] = target: T3, Inhibitor of nuclear factor kappa-B kinase subunit beta (Homo sapiens) (UniProt O14920); details: at 0.1 µM
T3 sequence (whole entry): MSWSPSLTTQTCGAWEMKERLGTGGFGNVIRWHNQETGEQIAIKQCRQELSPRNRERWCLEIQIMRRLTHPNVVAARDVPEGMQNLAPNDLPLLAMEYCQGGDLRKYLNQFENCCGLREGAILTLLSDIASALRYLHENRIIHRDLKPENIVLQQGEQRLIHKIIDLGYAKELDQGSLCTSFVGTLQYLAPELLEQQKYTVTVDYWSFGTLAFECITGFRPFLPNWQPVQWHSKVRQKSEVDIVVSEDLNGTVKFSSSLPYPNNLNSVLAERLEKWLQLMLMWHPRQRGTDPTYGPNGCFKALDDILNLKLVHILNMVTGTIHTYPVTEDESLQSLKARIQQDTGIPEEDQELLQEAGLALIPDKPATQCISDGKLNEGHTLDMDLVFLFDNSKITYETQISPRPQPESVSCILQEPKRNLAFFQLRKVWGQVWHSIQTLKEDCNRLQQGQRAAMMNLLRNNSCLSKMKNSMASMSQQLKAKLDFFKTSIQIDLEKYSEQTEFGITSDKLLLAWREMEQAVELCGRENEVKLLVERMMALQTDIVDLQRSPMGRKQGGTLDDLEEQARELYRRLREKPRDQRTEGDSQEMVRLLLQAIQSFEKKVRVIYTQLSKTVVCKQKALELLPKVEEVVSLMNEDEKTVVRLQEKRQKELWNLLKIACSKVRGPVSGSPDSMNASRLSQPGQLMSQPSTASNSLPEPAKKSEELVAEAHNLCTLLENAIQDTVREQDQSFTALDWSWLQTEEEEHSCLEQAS

[9] = target: T3, Inhibitor of nuclear factor kappa-B kinase subunit beta (Homo sapiens); details: at 1 µM
[10] = target: T4, Inhibitor of nuclear factor kappa-B kinase subunit epsilon (Homo sapiens) (UniProt Q14164); details: at 0.1 µM
T4 sequence (whole entry): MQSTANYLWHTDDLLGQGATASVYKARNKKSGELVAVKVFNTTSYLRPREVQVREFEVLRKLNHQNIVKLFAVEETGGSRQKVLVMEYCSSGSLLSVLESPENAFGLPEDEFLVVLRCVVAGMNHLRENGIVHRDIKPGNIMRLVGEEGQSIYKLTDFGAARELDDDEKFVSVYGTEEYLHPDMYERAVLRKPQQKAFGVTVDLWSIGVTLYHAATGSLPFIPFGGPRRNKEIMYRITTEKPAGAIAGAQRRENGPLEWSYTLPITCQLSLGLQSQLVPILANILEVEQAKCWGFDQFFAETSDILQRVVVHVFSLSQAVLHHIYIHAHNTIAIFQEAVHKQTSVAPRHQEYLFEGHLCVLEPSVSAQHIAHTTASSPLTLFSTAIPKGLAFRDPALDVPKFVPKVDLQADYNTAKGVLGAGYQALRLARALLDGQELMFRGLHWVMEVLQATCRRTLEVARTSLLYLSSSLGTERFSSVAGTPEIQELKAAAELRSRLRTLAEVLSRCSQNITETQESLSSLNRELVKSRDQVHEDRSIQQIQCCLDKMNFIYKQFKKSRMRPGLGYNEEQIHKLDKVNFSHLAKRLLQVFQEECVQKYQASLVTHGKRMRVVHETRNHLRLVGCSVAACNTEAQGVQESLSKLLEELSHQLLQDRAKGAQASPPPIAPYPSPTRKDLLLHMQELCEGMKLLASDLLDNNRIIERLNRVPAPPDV

[11] = target: T4, Inhibitor of nuclear factor kappa-B kinase subunit epsilon (Homo sapiens); details: at 1 µM
[12] = target: T5, Serine/threonine-protein kinase Nek1 (Homo sapiens) (UniProt Q96PY6); details: at 0.1 µM
T5 sequence (whole entry): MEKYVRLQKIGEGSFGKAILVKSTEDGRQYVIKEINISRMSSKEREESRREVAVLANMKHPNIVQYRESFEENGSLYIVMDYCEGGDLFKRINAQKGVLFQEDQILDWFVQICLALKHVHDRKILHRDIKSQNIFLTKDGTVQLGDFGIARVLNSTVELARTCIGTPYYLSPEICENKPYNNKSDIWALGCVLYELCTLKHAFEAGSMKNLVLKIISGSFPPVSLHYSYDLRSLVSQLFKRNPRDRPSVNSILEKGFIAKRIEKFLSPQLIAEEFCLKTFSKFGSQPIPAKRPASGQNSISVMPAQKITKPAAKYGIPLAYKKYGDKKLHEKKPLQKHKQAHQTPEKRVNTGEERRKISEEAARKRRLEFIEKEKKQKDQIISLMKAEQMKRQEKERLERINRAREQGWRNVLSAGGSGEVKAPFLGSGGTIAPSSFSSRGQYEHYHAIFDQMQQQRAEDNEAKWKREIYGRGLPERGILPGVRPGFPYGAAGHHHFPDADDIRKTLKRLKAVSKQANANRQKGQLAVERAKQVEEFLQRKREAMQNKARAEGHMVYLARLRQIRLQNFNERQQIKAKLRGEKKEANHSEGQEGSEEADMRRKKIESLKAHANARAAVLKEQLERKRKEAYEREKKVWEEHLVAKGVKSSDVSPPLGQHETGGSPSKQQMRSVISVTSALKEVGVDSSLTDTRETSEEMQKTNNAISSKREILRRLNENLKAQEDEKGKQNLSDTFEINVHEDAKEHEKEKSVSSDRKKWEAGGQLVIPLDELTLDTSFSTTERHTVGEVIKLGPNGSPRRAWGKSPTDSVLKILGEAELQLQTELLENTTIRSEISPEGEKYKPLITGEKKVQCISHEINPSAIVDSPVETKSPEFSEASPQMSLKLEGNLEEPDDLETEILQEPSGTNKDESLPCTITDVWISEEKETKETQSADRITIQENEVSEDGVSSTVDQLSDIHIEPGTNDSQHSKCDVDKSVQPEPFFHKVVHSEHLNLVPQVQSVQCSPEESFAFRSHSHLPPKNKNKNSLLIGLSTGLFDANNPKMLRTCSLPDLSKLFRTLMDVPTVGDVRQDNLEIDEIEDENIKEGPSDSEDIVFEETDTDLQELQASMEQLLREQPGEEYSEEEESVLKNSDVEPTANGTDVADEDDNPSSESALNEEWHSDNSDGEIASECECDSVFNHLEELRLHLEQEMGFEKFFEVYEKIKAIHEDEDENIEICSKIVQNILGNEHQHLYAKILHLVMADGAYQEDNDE

[13] = target: T5, Serine/threonine-protein kinase Nek1 (Homo sapiens); details: at 1 µM
[14] = target: T6, Serine/threonine-protein kinase Nek2 (Homo sapiens) (UniProt P51955); details: at 0.1 µM
T6 sequence (whole entry): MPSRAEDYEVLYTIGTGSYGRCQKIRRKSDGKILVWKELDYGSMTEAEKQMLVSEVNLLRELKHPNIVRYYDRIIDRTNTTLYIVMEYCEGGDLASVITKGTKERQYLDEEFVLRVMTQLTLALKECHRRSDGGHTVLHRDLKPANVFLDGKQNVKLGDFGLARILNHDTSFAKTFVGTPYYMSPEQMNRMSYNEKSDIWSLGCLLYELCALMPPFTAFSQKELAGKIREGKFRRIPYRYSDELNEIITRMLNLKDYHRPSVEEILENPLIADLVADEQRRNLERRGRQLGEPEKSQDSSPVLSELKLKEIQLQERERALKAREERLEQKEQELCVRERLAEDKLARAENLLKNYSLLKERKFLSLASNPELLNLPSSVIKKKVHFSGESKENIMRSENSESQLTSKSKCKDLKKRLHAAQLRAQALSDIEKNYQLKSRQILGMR

[15] = target: T6, Serine/threonine-protein kinase Nek2 (Homo sapiens); details: at 1 µM
[16] = target: Serine/threonine-protein kinase Nek6 (Homo sapiens) (UniProt Q9HC98); details: at 0.1 µM
Serine/threonine-protein kinase Nek6 (Homo sapiens), sequence (Q9HC98 whole entry): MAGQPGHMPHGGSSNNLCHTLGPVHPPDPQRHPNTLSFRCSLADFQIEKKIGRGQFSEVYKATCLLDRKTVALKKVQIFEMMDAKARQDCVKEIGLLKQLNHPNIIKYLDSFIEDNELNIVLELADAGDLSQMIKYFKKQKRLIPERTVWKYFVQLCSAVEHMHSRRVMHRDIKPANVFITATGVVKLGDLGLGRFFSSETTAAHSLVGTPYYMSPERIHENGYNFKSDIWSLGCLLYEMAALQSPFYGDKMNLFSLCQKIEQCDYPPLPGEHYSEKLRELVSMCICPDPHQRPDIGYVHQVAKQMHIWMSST

[17] = target: Serine/threonine-protein kinase Nek6 (Homo sapiens) (UniProt Q9HC98); details: at 1 µM
[18] = target: Serine/threonine-protein kinase Nek7 (Homo sapiens) (UniProt Q8TDX7); details: at 0.1 µM
Serine/threonine-protein kinase Nek7 (Homo sapiens), sequence (Q8TDX7 whole entry, looked up): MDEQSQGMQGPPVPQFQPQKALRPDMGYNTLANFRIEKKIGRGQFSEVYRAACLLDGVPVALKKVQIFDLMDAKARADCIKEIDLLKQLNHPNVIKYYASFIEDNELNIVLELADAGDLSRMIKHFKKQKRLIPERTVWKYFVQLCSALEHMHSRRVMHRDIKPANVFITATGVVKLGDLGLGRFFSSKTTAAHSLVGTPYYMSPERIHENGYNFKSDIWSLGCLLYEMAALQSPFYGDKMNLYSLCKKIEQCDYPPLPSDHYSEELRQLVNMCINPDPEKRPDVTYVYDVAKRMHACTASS

[19] = target: Serine/threonine-protein kinase Nek7 (Homo sapiens) (UniProt Q8TDX7); details: at 1 µM
[20] = target: T7, Serine/threonine-protein kinase Nek9 (Homo sapiens) (UniProt Q8TD19); details: at 0.1 µM;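 note: reported value is the mean percent inhibition of NEK9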
T7 sequence (whole entry): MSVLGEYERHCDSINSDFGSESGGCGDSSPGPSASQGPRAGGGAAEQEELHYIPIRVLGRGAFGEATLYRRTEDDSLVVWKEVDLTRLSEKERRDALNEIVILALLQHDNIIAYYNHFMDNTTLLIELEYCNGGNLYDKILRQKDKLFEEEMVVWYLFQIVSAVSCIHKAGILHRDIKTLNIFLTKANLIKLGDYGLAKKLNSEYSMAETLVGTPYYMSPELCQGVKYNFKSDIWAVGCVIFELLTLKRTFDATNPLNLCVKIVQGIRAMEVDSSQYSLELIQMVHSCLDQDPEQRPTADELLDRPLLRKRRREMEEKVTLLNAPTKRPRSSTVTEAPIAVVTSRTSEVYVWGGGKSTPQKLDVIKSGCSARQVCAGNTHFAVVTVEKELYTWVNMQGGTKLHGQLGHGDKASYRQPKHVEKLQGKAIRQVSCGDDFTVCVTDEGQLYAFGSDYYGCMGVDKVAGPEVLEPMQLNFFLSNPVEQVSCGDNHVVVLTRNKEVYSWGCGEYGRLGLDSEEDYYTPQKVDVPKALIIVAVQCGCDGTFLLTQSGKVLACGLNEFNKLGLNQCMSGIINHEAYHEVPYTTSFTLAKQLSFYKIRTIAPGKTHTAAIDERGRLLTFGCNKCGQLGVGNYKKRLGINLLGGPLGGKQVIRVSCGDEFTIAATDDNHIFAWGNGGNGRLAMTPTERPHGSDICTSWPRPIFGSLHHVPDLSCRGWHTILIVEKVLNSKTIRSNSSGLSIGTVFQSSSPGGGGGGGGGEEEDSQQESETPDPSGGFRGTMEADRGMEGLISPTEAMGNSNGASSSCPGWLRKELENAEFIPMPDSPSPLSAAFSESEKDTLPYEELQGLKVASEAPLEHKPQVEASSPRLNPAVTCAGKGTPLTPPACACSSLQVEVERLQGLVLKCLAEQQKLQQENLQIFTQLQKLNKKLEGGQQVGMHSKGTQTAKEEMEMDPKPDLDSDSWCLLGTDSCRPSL

Sphingosine kinase 1 (Homo sapiens), sequence (Q9NYA1 whole entry): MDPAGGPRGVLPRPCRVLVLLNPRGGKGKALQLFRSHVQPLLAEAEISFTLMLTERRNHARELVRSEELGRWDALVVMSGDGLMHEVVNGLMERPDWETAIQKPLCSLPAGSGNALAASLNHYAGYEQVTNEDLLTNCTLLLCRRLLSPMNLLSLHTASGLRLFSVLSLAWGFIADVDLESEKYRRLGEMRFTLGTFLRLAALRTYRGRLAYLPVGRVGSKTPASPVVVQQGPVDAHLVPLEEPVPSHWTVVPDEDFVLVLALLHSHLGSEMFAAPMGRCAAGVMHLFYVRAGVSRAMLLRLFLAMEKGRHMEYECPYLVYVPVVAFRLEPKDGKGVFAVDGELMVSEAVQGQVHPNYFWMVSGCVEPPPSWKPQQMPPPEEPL

SMILES | inhibition [1] [%] | inhibition [2] [%] | inhibition [3] [%] | inhibition [4] [%] | inhibition [5] [%] | inhibition [6] [%] | inhibition [7] [%] | inhibition [8] [%] | inhibition [9] [%] | inhibition [10] [%] | inhibition [11] [%] | inhibition [12] [%] | inhibition [13] [%] | inhibition [14] [%] | inhibition [15] [%] | inhibition [16] [%] | inhibition [17] [%] | inhibition [18] [%] | inhibition [19] [%] | inhibition [20] [%]
CNC(=O)c1cncc(/C=C/c2c(C)cccc2C)c1 | -1.57 | 0.8 | 2.92 | 1.93 | 5.37 | 2.95 | -0.54 | 1.19 | -0.96 | 0.37 | 0.54 | -0.56 | 2.88 | 0.66 | -0.77 | 1.65 | 0.01 | -1.37 | 0.6 | -0.53
O=C(Nc1n[nH]c2cc(-c3cc(F)ccc3F)ccc12)C1CC1 | -2.44 | 2.23 | 0.13 | 2.27 | 2.39 | 8.06 | 7.87 | 4.95 | 5.11 | 4.29 | 6.78 | 1.23 | 0.65 | 3.53 | 2.03 | 1.92 | -0.92 | 6.28 | 3.5 | 11.6
